# Results from PubChem BioAssay (NCI).
# The panel holds about 79,000 compounds, 15% with a hit somewhere; the sample as a whole holds those more often. Calls of active or inactive are those of the source. No stated cut-off is given here; in the data, active means growth inhibition above about 70%; inactive means the rest.
# Experiment: NCI Yeast Anticancer Drug Screen. Data for the sgs1 mgt1 strain (AID 161);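 further: 0% = growth of cultures given vehicle only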
# Conditions: S. cerevisiae sgs1 mgt1 strain, at 50.0 µM (retest, dose inferred, filed as 5.0), stronger effect = higher value
# In short: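 Read-out: growth inhibition vs vehicle controls. Cells: mutant yeast strain deficient in DNA damage repair.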
row,SMILES,growth inhibition
1,CCC/C(Cl)=N\OC(=O)Nc1cccc(C(F)(F)F)c1,99% (active)
2,[O-][n+]1c2ccc(O)cc2nc2ccc(Cl)cc21,-1% (inactive)
3,Clc1ccccc1C1OC1c1ccccc1Cl (centres undefined),98% (active)
4,c1ccc2c(c1)c1ncccc1c1nccnc21,-53% (inactive)
5,CC(=O)Nc1ccc2c(c1)C(=Nc1ccc(C(=O)O)cc1)c1ccccc1-2,6% (inactive)
6,COc1ccc(OC)c2cc3ccccc3cc12,27% (inactive)
7,COc1cc(C2c3cc4c(cc3OC(NNc3ccccc3)C2C)OCO4)cc(OC)c1OC (centres undefined),97% (active)
8,O=C1c2cc([N+](=O)[O-])ccc2-c2cccc(F)c21,41% (inactive)
9,CCCCCCCCCCCC(=O)N(C)C,98% (active)
10,CCCCCCCCCCCC1=C(O)C(=O)C=C(O)C1=O,85% (active)
11,Cc1ccc(CSC(N)=Nc2ccccc2)cc1C,38% (inactive)
12,CCCCCCCCCCC1CCC(=O)O1 (centres undefined),13% (inactive)
13,O=[N+]([O-])c1cc(CCl)ccc1CCl,98% (active)
14,Nc1ccc2c(c1)C(=O)c1cccc(N)c1C2=O,66% (inactive)
15,CCCCCCCCCCNC(=O)OCC,56% (inactive)
16,CC1=C(C)Cc2c(O)ccc(O)c2C1,98% (active)
17,COc1ccc2c(c1)C(=O)c1ccccc1C2,0% (inactive)
18,CCC(=O)OCCn1c2nc(=O)[nH]c(=O)c-2nc2cc(C)c(C)cc21,91% (active)
19,O=C(OCCN1CCCCCC1)C(c1ccsc1)C1CCCCC1 (centres undefined),55% (inactive)
20,Oc1c(Br)cc(Br)cc1C1CCCCC1,98% (active)

row,SMILES,growth inhibition
1,CC1(C)[C@@H]2CC[C@]1(C)[C@H](OC(=O)CSC#N)C2,97% (active)
2,S=C(N/N=C(/c1ccccc1)c1ccccn1)N1CCCCCC1,96% (active)
3,Cc1ccc2[nH]c3c(C)c4cc[n+](C)cc4c(C)c3c2c1,8% (inactive)
4,CNC(=O)OCc1c(COC(=O)NC)c(-c2ccc(-c3ccccc3)cc2)n(C)c1C,25% (inactive)
5,COc1ccccc1/C=C1\Sc2scc(-c3cccc([N+](=O)[O-])c3)[n+]2C1=O,98% (active)
6,O=[N+]([O-])c1ccc2c(c1)C(N1CCN(CCO)CC1)Cc1ccc(F)cc1S2 (centres undefined),90% (active)
7,Cc1ccc(CCC2=CCCc3c2ccc2ccccc32)cc1,10% (inactive)
8,O=[N+]([O-])c1cccc2nccc(NCCCO)c12,85% (active)
9,Cc1ccc(-n2cc(-c3ccc(Cl)cc3)c(C#N)c2N)cc1,52% (inactive)
10,Cc1ccc(S/N=C\c2ccccc2O)cc1,53% (inactive)
11,O=C(O)C1OC1(c1cccc(Cl)c1)c1ccccc1Cl (centres undefined),93% (active)
12,NC(=S)N/N=C\c1nccc2ccccc12,98% (active)
13,Clc1cccc(C(Nc2nncs2)Nc2nncs2)c1Cl,50% (inactive)
14,O=C(OCC=C1CCCC1)c1cc([N+](=O)[O-])cc([N+](=O)[O-])c1,81% (active)
15,O=C(Nc1ccccc1)C(=O)C(C(=O)c1ccccc1)C(c1ccccc1)c1ccccc1 (centres undefined),20% (inactive)
16,N#CN1C2CCC1CC(=O)C2,-5% (inactive)
17,COc1ccccc1C(=O)OCC1CCCN2CCCCC12 (centres undefined),40% (inactive)
18,CCNc1nnc(CSc2nc(-c3ccccc3)c(-c3ccccc3)[nH]2)s1,97% (active)
19,O=C1c2ccccc2-c2n[nH]c3cccc1c23,86% (active)
